Assay results reported in PubChem BioAssay AID602449 (Sanford-Burnham Center for Chemical Genomics, 2012).
Screen size: about 360,000 compounds; about 5,000 (1.4%) were called active. The sample as a whole holds a higher share of actives than the screen did. Values without a mark were called inactive.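 Rule for the calls: active = inhibition of 50% or more, scaled per plate between neutral and stimulator controls; inactive = the rest.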

assay: blockers of Ca2+-induced mitochondrial swelling – biochemical, isolated mouse mitochondria, absorbance, primary screen (AID 602449); settings: 30 min, at 10 µM, stronger effect = higher value;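 note: 0% = DMSO wells given calcium and 100% = 1 mM EGTA wells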

Row | SMILES | inhibition
1 | CC1(C(=O)NS(=O)(=O)c2cccc(F)c2)CCN1C(=O)Cc1cc(F)ccc1F (centres undefined) | -0.4%
2 | CC(C)N(Cc1ccccc1)C(=S)Nc1ccc(OC(F)F)cc1 | 5.8%
3 | CN(Cc1cnccn1)C(=O)c1cc(COc2cccc(C(F)(F)F)c2)on1 | 0%
4 | S=C(Nc1ccccc1)Nc1ccc2ccccc2c1 | 67.5% (active)
5 | CCCC[C@@H]1CN=C(N)N1CCc1cc(C(F)(F)F)cc(C(F)(F)F)c1 | 88.5% (active)
6 | O=C(NC(Nc1nc2ccc([N+](=O)[O-])cc2s1)(C(F)(F)F)C(F)(F)F)c1ccccc1 | 93.7% (active)
7 | Cc1c2cnn(CC(=O)NCCCN3CC(C)CC(C)C3)c(=O)c2c(C)n1Cc1ccc(Cl)cc1 (centres undefined) | -0.1%
8 | CCC(C)NC(=O)c1nn(C)c(=O)c2ccccc12 (centres undefined) | -0.2%
9 | Cc1ccc(Oc2cc(NC(=O)CCCn3nc(C)c([N+](=O)[O-])c3C)cc([N+](=O)[O-])c2)cc1 | 40.9%
10 | O=C(Cc1ccc(-n2c(=O)[nH]c3ccccc3c2=O)cc1)N1CCN(c2cccc(Cl)c2)CC1 | 53% (active)
11 | O=C(NNS(=O)(=O)c1ccc(F)cc1)c1ccc([N+](=O)[O-])cc1Cl | -0.9%
12 | O=C(NC1(C(F)(F)F)NC(=O)N(Cc2cccnc2)C1=O)c1ccccc1Cl (centres undefined) | 1%
13 | COc1cc(NS(=O)(=O)c2ccc(NC(=S)NC(=O)c3ccccc3)cc2)nc(OC)n1 | -1.6%
14 | Cc1cc(C)cc(OCC(=O)O/N=C(\N)Cc2ccc([N+](=O)[O-])cc2)c1 | 3.2%
15 | Cc1cc(=O)cc(C)n1-c1ccc(Cl)c(Cl)c1 | -0.1%
16 | CCOC(=O)c1cc(NC(=O)c2cccnc2)ccn1 | -0.2%
17 | COc1cccc(NC(=O)c2ccccc2N(Cc2ccccc2)S(C)(=O)=O)c1 | 0%
18 | COC(=O)Cc1ccc(NC(=S)NCc2ccco2)cc1 | -0.8%
19 | COc1ccc(NS(=O)(=O)c2ccc(N3CCN(CCO)CC3)c([N+](=O)[O-])c2)cc1 | 2.1%
20 | CCOC(=O)N1CCC(NC(=O)CN2C(=O)COc3ccc(C(C)(C)C)cc32)CC1 | -0.9%

Row | SMILES | inhibition
21 | CCCNC(=O)c1cc(C2CCCCN2S(=O)(=O)c2cn(C)cn2)on1 (centres undefined) | 0.2%
22 | O=C(NNc1ccccc1Cl)C(O)(c1cccc(C(F)(F)F)c1)c1cccc(C(F)(F)F)c1 | 90% (active)
23 | COC(=O)c1c(C)[nH]c(C(=O)/C=C/c2ccc(Cl)cc2)c1C | 102% (active)
24 | Cc1ccc(S(=O)(=O)CCC(=O)Nc2nnc(CC(C)C)s2)cc1 | 0.4%
25 | COC(=O)[C@]12CCCCC=C1N(Cc1ccccc1)C(=O)[C@H](CC(=O)NCc1ccc(C)o1)C2 | -0.1%
26 | CCC(C(=O)NCc1ccc(OC)cc1)n1nc(C)n2c(cc3occc32)c1=O (centres undefined) | 0.5%
27 | CCc1noc(C)c1C(=O)Oc1ccc(N(C)S(=O)(=O)c2ccc(C)c(C)c2)cc1 | 0.2%
28 | O=C(NC(=S)NC1CCS(=O)(=O)C1)c1cccc([N+](=O)[O-])c1 (centres undefined) | -0.7%
29 | CC1Sc2ccc(C(=O)NCc3ccccc3Cl)cc2NC1=O (centres undefined) | -1%
30 | CCN(CC)CCCN1C(=O)C(=O)/C(=C(/O)c2c(C)nc3ccccn23)C1c1ccc(C)o1 (centres undefined) | 1.3%
31 | O=C(O)Cc1ccc(NC(=O)Nc2cccc3ccccc23)cc1 | 0.9%
32 | S=C(Nc1cccc(Br)c1)N1CCn2cccc2C1c1cccnc1 (centres undefined) | 63.5% (active)
33 | O=C(COc1ncnc2ccccc12)NC(=O)NCc1ccccc1 | -0.1%
34 | Cc1cc(C)cc(NC(=O)COC(=O)c2cc(C)oc2C)c1 | 0.5%
35 | O=[N+]([O-])c1cc(Br)c(O)c(/C=N/Nc2nc3ccccc3s2)c1 | 82.3% (active)
36 | CN1CCN(c2ncc3c(n2)CC(c2ccccc2F)CC3=O)CC1 (centres undefined) | 1.4%
37 | Cc1ccc(NC(=O)CCNC(=O)c2ccc([N+](=O)[O-])cc2)cc1S(=O)(=O)N1CCOCC1 | -1.6%
38 | CCOC(=O)c1oc2c(CN3CCN(C)CC3)c(O)ccc2c(=O)c1-c1ccc(Br)cc1 | 9.1%
39 | O=S(=O)(Nc1cccc(-c2ccc(N3CCOCC3)nn2)c1)c1ccc(Cl)c(Cl)c1 | -0.6%
40 | Cc1ccc(N(Cc2cc(=O)[nH]c3ccccc23)C(=O)CCl)cc1 | -0.5%

Row | SMILES | inhibition
41 | COc1cccc(NC(=O)CSc2nnc(Cc3ccc(OC)c(OC)c3)o2)c1 | -0.5%
42 | Cc1ccc(CN(CC(=O)NCC2CCCO2)S(=O)(=O)c2ccc(C)cc2)cc1 (centres undefined) | 0.1%
43 | CN(Cc1ccc(F)cc1Cl)S(=O)(=O)c1cccs1 | -2.3%
44 | O=C1c2ccccc2C(Nc2ccc3c(c2)OCCO3)N1Cc1ccco1 (centres undefined) | 3%
45 | O=C(Cn1cnc2ccccc2c1=O)NCC1COc2ccccc2O1 (centres undefined) | -0.6%
46 | O=C(Nc1nnc(SCc2c(Cl)cccc2Cl)s1)c1cccc([N+](=O)[O-])c1 | 91.5% (active)
47 | CC(C)(C)c1ccc(CCC2OCC(CN3CCOCC3)O2)cc1 (centres undefined) | 3.3%
48 | O=C(Nc1ccc2cn[nH]c2c1)c1ccc(S(=O)(=O)N2CCOCC2)cc1 | -4.1%
49 | CC12CN(NC(=O)c3ccc(Cl)cc3)C3(C#N)CC1CCC23C (centres undefined) | 8.6%
50 | CC1CCCC(C)N1C(=O)COC(=O)c1ccccc1C(=O)c1ccccc1 (centres undefined) | -1.2%
51 | CCCc1cc(=O)[nH]c(SCC(=O)Nc2sc3c(c2C#N)CCCC3)n1 | 4%
52 | C=CCNC(=O)CCCC(=O)NCC=C | 1.2%
53 | CCCCOC(=O)c1[nH]c(C)c(C(=O)OC)c1C | 1.6%
54 | COCc1nnc(NC(=O)CS(=O)(=O)Cc2ccccc2)s1 | 0.4%
55 | C=CCC1(CC=C)CCCN1C(=O)c1cc(COc2ccc(-n3cncn3)cc2)on1 | 105% (active)
56 | CCCC1OC23CCCCC2C(C#N)(C#N)C1(C#N)C(=N)O3 (centres undefined) | 0.5%
57 | O=C(COC(=O)c1ccc(NS(=O)(=O)c2cccs2)cc1O)Nc1ccc(F)cc1 | 4.7%
58 | O=C(Nc1nnc(SCc2ccc(Cl)cc2Cl)s1)C1COc2ccccc2O1 (centres undefined) | 70% (active)
59 | FC(F)(F)COc1nc(N2CCCCC2)nc(N2CCNCC2)n1 | 78.3% (active)
